About 79,000 compounds went through this panel and 15% of them were active in at least one assay; those are over-represented in the sample as a whole. Unmarked numbers belong to inactive results. Activity calls are given as the source filed them. No stated cut-off is given here; in the data, active means growth inhibition above about 70%; inactive means the rest. Where a SMILES comes first, the peptide text is derived from it. [ ]: non-standard residue; d: D form. The star is where a group is joined. Cbz = O=C(OCc1ccccc1)*; Nva = CCC[CH](N)C(=O)O
What was measured:
[1] = NCI Yeast Anticancer Drug Screen. Data for the rad50 strain (AID 155);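 further: 0% = growth of vehicle-only cultures of the same strain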; conditions: S. cerevisiae rad50 strain growth inhibition; at 50.0 µM; hits give high values
Procedure, shortened: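 DNA repair mutant yeast, compound exposure, growth read-out; inhibition is taken relative to vehicle.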

[2] = NCI Yeast Anticancer Drug Screen. Data for the mec2-1 strain (AID 157); conditions: S. cerevisiae mec2-1 strain, at 50.0 µM, hits give high values
Procedure, shortened: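 Mutant yeast (mec2-1) grown with compound; growth inhibition relative to vehicle control reported.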

[3] = NCI Yeast Anticancer Drug Screen. Data for the sgs1 mgt1 strain (AID 161);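 further: 0% = growth of cultures given vehicle only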; conditions: S. cerevisiae sgs1 mgt1 strain, at 50.0 µM, hits give high values
Procedure, shortened: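 Growth of a repair-deficient yeast mutant was monitored after compound treatment and expressed as inhibition relative to vehicle-treated cultures.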

[4] = NCI Yeast Anticancer Drug Screen. Data for the cln2 rad14 strain (AID 165);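 further: 0% = growth equal to vehicle treated cultures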; conditions: S. cerevisiae cln2 rad14 strain, at 50.0 µM, hits give high values
Procedure, shortened: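 Readout is yeast growth inhibition versus vehicle-treated controls, using a strain with cln2 and rad14 alterations exposed to compound.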

[5] = NCI Yeast Anticancer Drug Screen. Data for the bub3 strain (AID 167); conditions: S. cerevisiae bub3 mutant strain, at 50.0 µM, hits give high values
Procedure, shortened: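 In this screen, a yeast mutant lacking normal mitotic checkpoint function is challenged with compound. Relative growth versus vehicle gives the inhibition value.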

[6] = NCI Yeast Anticancer Drug Screen. Data for the mlh1 rad18 strain (AID 175); conditions: S. cerevisiae mlh1 rad18 strain growth inhibition; at 50.0 µM; hits give high values
Procedure, shortened: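 Genetically defined yeast (DNA repair-deficient) exposed to compounds; growth inhibition determined relative to vehicle.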

| Structure (SMILES) | growth inhibition [1] | growth inhibition [2] | growth inhibition [3] | growth inhibition [4] | growth inhibition [5] | growth inhibition [6] |
| --- | --- | --- | --- | --- | --- | --- |
| C[N+](C)(C)CCCSc1nc2ccccc2[nH]1 | 9.6% | -7.15% | -52% | -30.9% | -24.4% | -15.5% |
| O=C(COc1c(Cl)cc(Cl)c2ccccc12)NC1c2ccccc2Oc2ccccc21 | 22.6% | 0.4% | 34.1% | 7.45% | 10.2% | 14.4% |
| N#CC(=Nc1ccccc1)c1cccc(Br)c1 | 34.5% | 5.05% | 18.9% | 15.4% | 21.4% | 28.4% |
| COc1ccc(C(C)=C(C#N)C#N)cc1 | 18.9% | 2.7% | -5.65% | 16.1% | 20.4% | 13.1% |
| NCC(=O)NC1(C(=O)NCC(=O)O)CCCC1 | -2.45% | -2.2% | -20.9% | -13.9% | 6.5% | 1.3% |
| NC(=O)OCC1CCCCC1OC(N)=O (stereo unspecified) | 26.1% | -17.4% | -14.4% | -92.7% | -2.6% | -10.4% |
| CC1C(=O)C2C1CS2(=O)=O (stereo unspecified) | -0.9% | 0.65% | 5% | -59.1% | 13% | -5.45% |
| CCN(CC)CC(O)CO (stereo unspecified) | -4.55% | -16.6% | -17.1% | 5.9% | 2% | 1.35% |
| CC(Sc1nc2ccccc2c(=O)[nH]1)c1ccccc1 (stereo unspecified) | 3.1% | -1.85% | 3.3% | -21.8% | 7.3% | -6.7% |
| Cc1ccc2oc(=O)c3c(O)c4cccc(OC5OC(C)C6O[C@@H](c7ccccc7)OC6C5OC5OC(C)C(O)C(O)C5O)c4c4oc(=O)c1c2c34 (stereo partly specified) | 87.2% (active) | 89.7% (active) | 91.5% (active) | 83.6% (active) | 89.7% (active) | 75.4% (active) |
| CC1(C)OC(=O)N=C1c1ccc(Cl)cc1 | -20.2% | -10% | -19.8% | 12.5% | -20% | -12.2% |
| CCOC(=O)c1ccccc1OC(=O)Oc1ccccc1C(=O)OCC | 17.9% | 10.2% | -5.25% | -23.1% | -5.55% | 33.9% |
| O=C(O)CNC(=O)NNc1ccccc1 | -4.75% | -7.6% | -11% | 28.3% | -10.3% | -12.7% |
| O=C1c2ccccc2C(=O)N1CC1CO1 (stereo unspecified) | 2.85% | 10.3% | 0.5% | -7.7% | 3.4% | 27.3% |
| O=C(NNC(=S)Nc1ccc(Cl)cc1)C12CC3CC(CC(C3)C1)C2 | -9.4% | 6.15% | -4.15% | 17.4% | 30.8% | 8.7% |
| CCOC(=O)/C(C#N)=C/c1ccc([N+](=O)[O-])cc1 | 19.2% | -2.75% | 14.5% | -5.6% | 0.35% | 8.4% |
| O=c1[nH]cc(O)c(=O)[nH]1 | -25.1% | -41.3% | -8.95% | 12.7% | -17.8% | 6.4% |
| Oc1ccc2nccnc2c1 | 10.1% | 1.6% | 10.2% | -1.6% | 3.6% | 13.1% |
| COc1ccc(C2C(C(=O)NCc3ccccc3)=C(C)NC(C)=C2C(=O)NCc2ccccc2)cc1OC | -1.8% | -4.5% | -23.6% | 8.4% | 3.35% | 16.9% |
| CCCN=C(NNC(N)=O)C(C)=O | 24.9% | 7.9% | -4.35% | 5.55% | 15.7% | -1.45% |
| O=C(O)c1cc(S(=O)(=O)O)ccc1O | 9.7% | 18% | -9.9% | -29.9% | -16.7% | -13.2% |

| Structure (SMILES) | growth inhibition [1] | growth inhibition [2] | growth inhibition [3] | growth inhibition [4] | growth inhibition [5] | growth inhibition [6] |
| --- | --- | --- | --- | --- | --- | --- |
| O=C(c1ccco1)N(C(=S)N1CCN(c2ccccc2)CC1)C1CCCCC1 | 16.4% | 25.4% | 26.4% | 36% | 24.4% | 19.1% |
| CCCC(NC(=O)OCc1ccccc1)C(=O)NC(Cc1ccc(O)cc1)C(=O)O (stereo unspecified) (Cbz-[Nva]-Tyr-OH; configuration not given here) | -3.5% | -0.35% | -4.2% | 7% | -16.4% | 10% |
| CCOC(=O)C(C(=O)OC(c1ccccc1)c1ccccc1)(C(c1ccccc1)c1ccccc1)C(c1ccccc1)c1ccccc1 | 0.45% | 18% | 1.65% | -9.25% | -1.4% | -10.8% |
| CCOc1ccc(C(C)(CC)c2cc3c(cc2OC)OCO3)cc1 (stereo unspecified) | -18.9% | -14.3% | -23.3% | 3.55% | -20.1% | 3.85% |
| Cc1cc(NC(=O)C(=O)Cc2cnc3ccccc3n2)c(S(=O)(=O)O)cc1Cl | 1.45% | 12.8% | -2.7% | -23% | -11.2% | -7.8% |
| Cc1cccc(C2=N/C(=C\c3c(O)ccc4ccccc34)C2=O)c1 | 6.55% | 7.1% | 0.9% | 6.55% | 10.9% | -6.65% |
| Nc1nnc(Sc2n[nH]c(=O)[nH]c2=O)s1 | -8.8% | -2.6% | -14.3% | -0.2% | -4.9% | -8.05% |
| Cc1cc(C(=O)NN)no1 | -4.75% | -4.4% | -3.9% | -10.4% | -7.15% | -8.15% |
| COCCCNc1ccc([N+](=O)[O-])cn1 | -21.4% | -40.6% | -20.4% | 2.2% | -13% | -14.4% |
| CCOC(=O)c1c(/N=C/c2ccc(N(C)C)cc2)sc2c1CCCC2 | 14.2% | 13.8% | 17.3% | 23.6% | 17.8% | 5.85% |
| Cc1ccc(C(=O)Nc2ccc(S(=O)(=O)O)c3cc(S(=O)(=O)O)cc(S(=O)(=O)O)c23)cc1N | -28.1% | -7.05% | -54.5% | 1.7% | -13.2% | -28.2% |
| CC(=O)Nc1cccc(/C=C/c2ccc([N+](=O)[O-])cc2)c1 | 52.8% | 42.6% | 53% | 32.5% | 46.4% | 89.2% (active) |
| CCCCCCCCCC(=O)N(C)OC | 6.1% | 4.3% | 7.05% | 1.3% | -4.6% | 18.1% |
| Cc1ccc(S(=O)(=O)n2cnc(CC(NC(=O)C3CCC(=O)N3C(=O)OCc3ccccc3)C(=O)N3CCCC3C(=O)NN)c2)cc1 (stereo unspecified) | -38.9% | -43.1% | -30.8% | -9.95% | -30.9% | -18.2% |
| O=C(O)C(=O)NCc1cnccn1 | 10.9% | -8.25% | -3.65% | -29.6% | 11.9% | -19.1% |
| Nc1nc(-c2ccc3c(ccc4ccccc43)c2)cs1 | 7.6% | 15.5% | 18.2% | -46.3% | 47.7% | 28.2% |
| Oc1ccc([C@H]2Oc3c(c(O)cc4c3C3c5c(O)cc(O)cc5OC(c5ccc(O)cc5)(O4)[C@H]3O)CC2O)cc1 (stereo partly specified) | 1.85% | -4.6% | -20.9% | -4.65% | -7% | -5.75% |
| CCCc1c[nH]c(-c2ccc(-c3cc(CCC)c(C=O)[nH]3)s2)c1 | -44.8% | -22.8% | -35.9% | -2.8% | -28.9% | -56.7% |
| Cc1cc(Br)cc(C)c1NC(=O)C(=O)C1C(=O)C(CC2C(=O)c3ccccc3C2=O)C(=O)CC1(C)C (stereo unspecified) | 36.1% | 22.9% | 0.75% | -5.7% | 4.35% | 16.4% |
| S=C(N/N=C/c1cccc2ccccc12)Nc1c(Cl)cccc1Cl | 67.4% | 83.6% (active) | 94.2% (active) | 55.6% | 44.6% | 66.2% |

From PubChem BioAssay (NCI)
